Source: PubChem
This is a sample that favours compounds with a hit; in the whole collection about 2.5% have one here.
CFTR F508del cor: correctors of CFTR F508del function in bronchial epithelial cells | CFBE cells, YFP halide quenching; stimulated with forskolin plus potentiator P3; % fluorescence drop versus neutral controls | activity (quench increase), % at 7.58 µM | hit rate 0.36% among 350,000 | AID 720511;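 active = mean added fluorescence quench of at least 8% versus neutral control, with both replicates also reaching 8%; inconclusive = only one of the mean or replicate conditions met; inactive = mean below 8% and not both replicates reaching 8%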;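 also: cells transiently co-express mutant CFTR-F508del with the halide-sensitive YFP; corrector assay measuring rescue of mutant channel to the surface after 24 h compound exposure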
EWS-Fli inh: inhibitors of EWS/Fli oncoprotein transcriptional activity. AID 651661. hit rate 0.67% among 350,000. inhibition, % at 12.6 µM. A673 NR0B1-luciferase reporter, viability-normalised;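 active = mean inhibition of at least 50% after viability correction, with every replicate also passing that limit; inconclusive = mean reaches 50% but only one of two replicates passes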;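 also: firefly luciferase signal divided by Alamar Blue viability fluorescence both relative to DMSO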
FXN GAA850 act: increases GAA850 frataxin promoter reporter activity; HEK293 lucGAA850 FXN promoter luciferase reporter, 24 h; percent of 10 µM SAHA response; activation, % at 6 µM; hit rate 0.56% among 360,000; AID 540364;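 active = activation above the average of all compounds screened plus 3 SD, cutoff fixed separately per campaign, cut at about 7.5% in these data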;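 also: 0% = DMSO wells and 100% = 10 µM SAHA wells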
PAX8 inh HTS: lowers PAX8-driven luciferase in RMG-I cells. RMG-I TPO-luciferase reporter, SteadyGlo, 24 h. inhibition, % at 12.6 µM. hit rate 1.2% among 360,000;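 active = mean replicate inhibition at least 60% with every replicate also reaching 60%; inconclusive = only one of the two criteria is met; inactive = mean below 60% and not all replicates reaching 60%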;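 also: luciferase light reporting Pax8 driven TPO promoter activity; plate controls were median of neutral control wells for no effect and mitoxantrone controls for full effect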
Env fusion inh: blocks HIV Env-driven cell-cell fusion; HeLa-JRFL Env/CEM21 cell fusion, luciferase; inhibition, % at 12.3 µM; hit rate 1.1% among 360,000; AID 651610;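 active = mean replicate inhibition score of at least 50 and every replicate individually at or above 50; inconclusive = only one of the two criteria met; inactive = mean below 50 and not all replicates reaching 50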;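 also: 0% = plate neutral controls and 100% = maraviroc near 300 nM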
An asterisk follows results filed as active; ? = inconclusive; nt = no result given; [ ] = another dose, or the depositor's remark.

SMILES	CFTR F508del cor	EWS-Fli inh	FXN GAA850 act	PAX8 inh HTS	Env fusion inh
N#C/C(=N\Nc1ccc(Cl)cc1)C(=O)c1ccccc1	nt	nt	-1.5	-10.1	78.5*
O=C(CCS(=O)(=O)c1ccccc1)Nc1ncc([N+](=O)[O-])s1	-0.1	-9.1	-0.8	78.2*	12.1
C/C=C/c1ccc(OCCOc2cc(C=O)ccc2OC)c(OC)c1	nt	nt	3.2	-124.0	nt
O=C(Cn1ncc(Cl)c(Cl)c1=O)NC1CCCCC1	-9.6	50.8*	-1.3	54.4	nt
O=C(CC1CC1)N1CC(=O)N2[C@H](C1)[C@@H](c1ccc(C#Cc3ccccc3)cc1)[C@@H]2CO	2.2	-1.9	nt	nt	nt
C/C(N)=C(/C#N)C(=O)CSc1nc2ccccc2c(=O)n1Cc1ccc(C)cc1	0.0	20.6	0.4	7.9	14.8
C[C@@H]1CN([C@@H](C)CO)C(=O)c2cc(NS(=O)(=O)c3ccc(F)cc3)ccc2O[C@@H]1CN(C)C(=O)Nc1ccc(C(F)(F)F)cc1	0.6	-7.1	nt	70.7*	2.2[16.7 µM]
C[C@@H]1CN([C@H](C)CO)S(=O)(=O)c2ccc(-c3ccccc3)cc2O[C@@H]1CN(C)Cc1ccccc1	0.3	20.5	nt	nt	64.6*[16.7 µM]
COC(=O)[C@]12C[C@H](CC(=O)NCc3cccc(C(F)(F)F)c3)C(=O)N(CCC3=CCCCC3)C1=C[C@H](C(C)(C)C)O[C@@H]2C	-1.9	4.5	nt	2.2	101.3*
Nc1nc(NCCO)nc(NCc2ccccc2)c1[N+](=O)[O-]	nt	nt	2.4	nt	nt
COc1ccccc1C(=O)Nc1ccc2c(c1)OC[C@H](C)N(C)C[C@H](C)[C@H](OC)CN(C)C2=O	-0.1	9.9	nt	26.2	-5.0[16.7 µM]
CCOc1ccc(-c2nc(CSCC(=O)N3CCN(c4cccc(OC)c4)CC3)c(C)o2)cc1	-6.7	87.8*	-4.6	37.6	nt
CCOc1cc(CNCc2ccncc2)cc(Br)c1OCc1ccc(F)cc1	nt	nt	-2.1	nt	62.9*
Cc1noc(C)c1NC(=O)Nc1ccc2c(c1)C(=O)N([C@@H](C)CO)C[C@H](C)[C@@H](CN(C)S(=O)(=O)c1ccccc1)OCCCC[C@H](C)O2	1.1	-3.5	nt	5.1	-63.1[16.7 µM]
COCC(=O)Nc1ccc2c(c1)OC[C@@H](C)N(C(=O)Nc1ccccc1F)C[C@@H](C)[C@H](OC)CN(C)C2=O	-2.4	-7.2	nt	-7.3	6.2[16.7 µM]
Cc1ccc(CNC(=O)Cc2ccc(-n3cccc3)cc2)cc1	nt	nt	-3.0	23.0	-80.0
COc1ccc(S(=O)(=O)Nc2ccc3c(c2)C(=O)N([C@H](C)CO)C[C@H](C)[C@@H](CN(C)Cc2ccc4c(c2)OCO4)OCCCC[C@@H](C)O3)cc1	1.1	5.4	nt	-3.1	-47.4[16.7 µM]
CC(=O)Nc1ccc(S(=O)(=O)NCC(=O)OCC(=O)NCc2ccc3c(c2)OCO3)cc1	2.6	-4.3	-1.1	12.4	22.3
CCc1nc(N2[C@H](C#N)[C@H](c3ccccc3-c3ccccc3F)[C@@H]2CO)sc1C	0.0	0.5	nt	3.3	nt
Cc1ccc2nc(NC(=O)CSCC(=O)OCC(=O)c3ccc(Br)cc3)sc2c1	nt	nt	-9.6	24.3	73.1*
COc1nn(-c2ccccc2)c(=O)c(Cl)c1Cl	-2.5	76.0*	5.7	117.2*	-406.7
CS(=O)(=O)N1CCc2cc(-c3csc(NC(=O)Cc4cccs4)n3)ccc21	nt	nt	-4.7	nt	76.1*
CN1C(=O)c2cc(NC(=O)C3CCC3)ccc2OC[C@H]2O[C@H](CC(=O)NCC3CCCCC3)CC[C@H]21	-0.2	-2.3	nt	9.2	nt
CN(C)C(=O)c1cccc(-c2ccccc2[C@@H]2[C@@H](C#N)N(C(=O)C3CC3)[C@H]2CO)c1	-8.9	2.3	nt	112.5*	nt
O=C(Nc1cccc(F)c1)N1CCCCN2[C@H](CO)[C@H](c3ccc(-c4ccccc4F)cc3)[C@H]2C1	-0.8	59.1*	nt	?	nt
SMILES	CFTR F508del cor	EWS-Fli inh	FXN GAA850 act	PAX8 inh HTS	Env fusion inh
Cc1noc(C)c1S(=O)(=O)N(C)C[C@H]1OCCCC[C@@H](C)Oc2ccc(NS(=O)(=O)c3ccc(F)cc3)cc2C(=O)N([C@@H](C)CO)C[C@H]1C	-1.1	9.3	nt	32.2	5.9[16.7 µM]
CO[C@@H](CN(C)C(=O)c1cc(Cl)cc(Cl)c1)[C@@H](C)CN(C(=O)Nc1ccc(F)cc1)[C@@H](C)CO	1.1	1.0	nt	nt	nt
CCN(CC)CCSc1nc2c([nH]1)c(=S)n(C)c(=O)n2C	2.2	6.5	2.1	nt	-14.0
CCOC(=O)[C@]12CCCC=C1N(CCC1=CCCCC1)C(=O)[C@H](CC(=O)NCc1ccc(OC)c(OC)c1)C2	0.7	-1.9	nt	-13.4	70.9*
COc1ccc2c3c([nH]c2c1)[C@@H](CO)N(C)CC31CN(S(=O)(=O)c2cccc(F)c2)C1	-0.8	-6.5	nt	nt	nt
Cc1ccc(S(=O)(=O)Nc2ccc3c(c2)CC(=O)N([C@@H](C)CO)C[C@@H](C)[C@H](CN(C)Cc2ccc(Cl)c(Cl)c2)O3)cc1	1.4	19.4	nt	92.0*	33.3[16.7 µM]
CCn1c(/C=C/c2c(C)n(CC)c3ccccc23)nc2ccccc2c1=O	0.2	-15.2	0.1	72.5*	nt
O=C(c1ccc(C(F)(F)F)cc1)N(CCCn1ccnc1)C(c1ccccn1)c1nc2ccccc2[nH]1 (stereo not drawn)	-5.2	-1.2	nt	6.6	64.7*
C[C@H](CO)N1C[C@H](C)[C@@H](CN(C)S(=O)(=O)c2ccc(F)cc2)Oc2ccc(NS(C)(=O)=O)cc2CC1=O	-2.4	-7.9	nt	-29.2	-6.1[16.7 µM]
CC(C)(C)n1cnc2cc(NC(=O)c3ccc(Cl)cc3)ccc21	-0.1	-36.8	4.0	-134.6	-141.5
C=CC[C@H](CC(=O)NCCO)C(=O)N[C@H](COC(=O)[C@@H](CC=C)Cc1ccc(F)cc1)Cc1ccccc1	-1.2	-1.5	-1.5	-4.5	59.1*
Cc1ccc(S(=O)(=O)Nc2ccc3c(c2)C(=O)N([C@@H](C)CO)C[C@H](C)[C@@H](CN(C)S(=O)(=O)c2ccc(C)cc2)OCCCC[C@@H](C)O3)cc1	2.2	4.6	nt	46.5	-86.4[16.7 µM]
Clc1ccc2c(c1)C(C1=NCCN1)c1ccccc1CS2 (stereo not drawn)	nt	nt	-6.6	20.4	113.5*
CN1CCN(C(=O)C[C@@H]2CC[C@@H]3[C@H](COC[C@@H](O)CN3C(=O)C3CCCC3)O2)CC1	0.7	9.8	nt	-7.8	nt
Cc1ccccc1C(=O)N1CCN(c2ccc(NC(=O)c3ccc([N+](=O)[O-])o3)cc2)CC1	-2.7	60.6*	1.3	9.1	-23.2
O=C(NCC[C@H]1CC[C@@H](NC(=O)c2ccc3c(c2)OCO3)[C@H](CO)O1)Nc1cc(F)ccc1F	-0.1	-2.0	nt	3.1	-0.8[16.7 µM]
C[C@H](CO)N1C[C@H](C)[C@H](CN(C)S(=O)(=O)c2ccc(F)cc2)Oc2ccc(NC(=O)Nc3ccccc3)cc2C1=O	3.5	-12.9	nt	nt	16.2[16.7 µM]
COc1ccc(S(=O)(=O)Nc2ccc3c(c2)CC(=O)N([C@@H](C)CO)C[C@@H](C)[C@@H](CN(C)Cc2ccc(-c4ccccc4)cc2)O3)cc1	0.2	22.6	nt	85.4*	21.9[16.7 µM]
